The list is not random: actives were taken first. Their share in the collection is about 1.8%.
GRP78 ERSR act: induces the endoplasmic reticulum stress response in human glioma cells. U87-MG GRP78 promoter luciferase reporter, 16 h. Potency, µM, inactives show top-dose activation, hits mostly activators. hit rate 0.02% among 420,000. AID 602332; note: potency is the fitted concentration of half-maximal effect; series mostly up to about 76 µM; % of control where 0% means no effect; nearly all actives have a fitted effect of over 35% in size
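ERSR induction read as luciferase luminescence (Bright-Glo, 10 min at room temperature) in stably transfected human U87-MG glioma cells exposed to compounds for 16 h, using GRP78 as sensor.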
MBNL1 CUG block: inhibitors of human MBNL1 binding to CUG repeat RNA | AID 2675 | Potency, µM (highest dose often 57.5 µM), inactives show at the highest dose activity change, negative = inhibition, usual class: inhibitors | TR-FRET MBNL1-His/biotin-(CUG)12 binding, 665/545 ratio | hit rate 0.036% among 280,000; active = well fitted inhibition curve with a large enough effect in the signal ratio, with a control signal flat, not every such curve was filed as active; inconclusive = small, poorly fitted or top-dose-only effect, or effect the other way, or a change in a side signal; inactive = no such curve, though single readings can be large or run the other way; the % refers to the signal ratio; note: potency is the fitted concentration of half-maximal effect; % is set by controls: 0 for no effect and ±100 for the full control effect
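Compound titration spanned 92 nM–58 uM against the MBNL1-His/biotin-(CUG)12 complex. After 60 min at room temperature with 5 nM streptavidin-XL665 and 0.055 ng/ul terbium anti-His, ratiometric 665/545 nm emission (Ex 340 nm) normalized to controls.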
TCR activator: activates T cell receptor signaling; primary human leukocytes, anti-CD3, IL-2 HTRF, 48 h; Potency, µM (highest dose often 9.22 µM), inactives show at the highest dose activation of IL-2 secretion, usual class: activators; 330,000 tested, under 10 active; AID 504894; note: % of control where 0% means no effect
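IL-2 release read by HTRF sandwich (Eu cryptate donor, d2 acceptor, 665 nm emission) after 48 hr exposure of primary human leukocytes to compound together with anti-CD3 beads in the absence of co-stimulatory signals.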
Mito fusion yeast: inhibitors of mitochondrial division or activators of mitochondrial fusion; S. cerevisiae fusion-defective mutant growth rescue, CellTiterGlo 48 h; Potency, µM (highest dose often 46.1 µM), for inactives: top-dose growth rescue (activation), hits mostly activators; hit rate 0.23% among 320,000; AID 485298; note: potency is the fitted concentration of half-maximal effect; % of control where 0% means no effect; nearly all actives have a fitted effect of over 45% in size
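Compounds are tested for their ability to restore growth of mitochondrial fusion-defective yeast strains at non-permissive 37C in YPEG medium over 48 hours. Viability is quantified by luciferase luminescence.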
ClpP mod: qHTS Assay for Activators of ClpP. hit rate 1.9% among 340,000. Potency, µM (series often up to 57.5 µM), without a hit: at the top dose activity change, negative = active. purified B. subtilis ClpP, FRET peptide cleavage, 20 min. ATP-dependent Clp protease proteolytic subunit (Bacillus subtilis (strain 168)), P80244. AID 651965, 2013; active = well fitted falling curve with a large enough effect; inconclusive = small, poorly fitted or top-dose-only effect; inactive = no such curve, though single readings can be large or run the other way; note: potency is the fitted concentration of half-maximal effect; the source files actives as falling curves though it sought activators and does not explain the sign; nearly all actives have a fitted effect of over 65% in size
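ClpP 10 microg/mL final, pH 8 Tris/KCl buffer with BSA, glycerol, Tween-20; compound pinned in; FRET-FV substrate; RT 20 min; Ex320/Em430; ΔFRET vs ADEP 5.8 microM, DMSO, no enzyme.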
A-T KAP1 phos: candidate therapy for ataxia-telangiectasia; hit rate 0.19% among 320,000; Potency, µM (series often up to 57.5 µM), inactives show top-dose activation, actives largely listed as activators; F2112 A-T fibroblasts, KAP-1 phosphorylation AlphaLISA; neocarzinostatin DNA damage 30 min before lysis; note: potency is the fitted concentration of half-maximal effect; % of control where 0% means no effect; nearly all actives have a fitted effect of over 45% in size
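hTERT-immortalized A-T patient fibroblasts (F2112), 500 cells/well in OPTI-MEM, 1% FBS, got compounds for 60 min, then NCS for 30 min at 37C. Lysates were then assayed for phospho-KAP-1 by AlphaLISA (anti-pKAP1 donor, anti-KAP1 acceptor beads), 6 hr at 25C.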
The depositor's hits bear a star; ? = inconclusive; · = no result given; [ ] = remark or other dose. Unless noted, calls come from the whole dose curve; as a rule, active = well fitted curve in the direction sought with a large enough effect; inconclusive = small, poorly fitted or top-dose-only effect, or another doubt; inactive = no such curve, though single readings can be large; an effect the other way counts as inactive or inconclusive.

SMILES	GRP78 ERSR act	MBNL1 CUG block	TCR activator	Mito fusion yeast	ClpP mod	A-T KAP1 phos
Cc1ccc2nc(SCC(=O)NCC3Cc4cccc(-c5nc(C)cnc5C)c4O3)[nH]c2c1 (configuration not stated)	-1%	·	·	·	·	·
N#Cc1nc(-c2ccco2)oc1NCCN1CCOCC1	-3%	5%	·	-3%	13µM*	3%
CC(=O)N1CCC[C@H]1C(=O)NCC1Cc2cc(-c3cccc(OC(F)(F)F)c3)ccc2O1 (some centres not stated)	-2%	·	·	·	·	·
C=C(C)n1c(=O)n(Cc2ccc(C)cc2)c2ccccc21	-2%	-9%	1%	1%	-4%	0%
Cc1c(C(=O)OCC(=O)N(C)C2CCS(=O)(=O)C2)oc2ccc(Br)cc12 (configuration not stated)	2%	·	-3%	5%	-5%	-5%
CC1CCCC(NC(=O)COC(=O)CCC(=O)c2ccc(F)cc2)C1C (configuration not stated)	-2%	·	5%[46.1 µM]	·	2.5µM*	-3%
CN1CCOC(c2ccccc2)c2ccccc2C1 (configuration not stated)	-4%	-5%	0%	-4%	-1%	12%
O=C(Nc1ccc(Br)cc1F)c1cnn2c1NC(=C1CC1)C=C2C(F)F	0%	·	·	·	3%	·
Brc1ccc2[nH]c3c(c2c1)CCC3	-2%	·	11%	-2%	1%	-8%
COc1ccc2c(c1OC)C(=O)N1N=C(c3ccc(Br)cc3)CC21 (configuration not stated)	3%	24%	9%[46.1 µM]	16µM*	1%	-4%
CNC(=O)c1[nH]cnc1C(=O)N[C@@H](C)C(=O)OCc1ccccc1	0%	-1%	-4%	?	2%	45µM*
O=C1Cc2c([nH]c3ccc(Br)cc23)-c2ccccc2N1	?	·	7%	7.3µM*	-23%	·
Cc1cccn2c(N)c(-c3ccccc3)nc12	2%	8%	0%	-4%	16µM*	?
O=c1c2[nH]c3ccc(F)cc3c2ncn1CCCN1CCOCC1	12%	-9%	0%	3%	20µM*	10%
Cc1ccc(CNc2nc(CN3CCCCC3c3cccnc3)nc3ccccc23)o1 (configuration not stated)	-9%	·	·	·	·	·
CCN(CC)c1ccc(C2C(C(=O)OCCOC)=C(C)NC3=C2C(=O)CC(C)(C)C3)cc1 (configuration not stated)	-1%	8%	5%	-2%	28µM*	8%
COCCN1C=C(C(=O)OC)C(c2ccccc2C(F)(F)F)C(C(=O)OC)=C1	-1%	-1%	-4%	6%	-6%	19%
CNC(=O)c1ccccc1Sc1ccc2c(/C=C/c3ccccn3)n[nH]c2c1	-7%	·	·	·	·	·
Cc1ccn(CCC(=O)NCC2Cc3cc(Cl)cc(-c4ccc5[nH]ccc5c4)c3O2)n1 (configuration not stated)	-3%	·	·	·	·	·
O=C(C1CC1)N1CCc2cc(Br)cc(S(=O)(=O)Nc3ccc(C(F)(F)F)cc3)c21	-4%	·	·	·	1%	·
NC(=O)Nc1ccc(C(=O)OCC(=O)Nc2ccc([N+](=O)[O-])cc2C(F)(F)F)cc1	-5%	·	0%[46.1 µM]	8%	0%	3%
CN(C)CCNc1nc(-c2ccco2)c2c(c1C#N)CC(C)(C)OC2	-4%	4%	1%	1%	?	4%
Cc1ccc(Oc2ccc(S(=O)(=O)N3CCOCC3)cc2C(N)=O)c(-n2nc3ccccc3n2)c1	-4%	7%	-2%	2%	32µM*	4%
COc1ccccc1C(=O)N[C@@H]1c2ccccc2C2(CCN(C(=O)c3ccnn3C)CC2)[C@H]1OC	0%	·	·	·	·	·
Cc1c(NC(=O)CSc2nc(N)cc(N)n2)c(=O)n(-c2ccccc2)n1C	-4%	·	6%	1%	28µM*	9%
SMILES	GRP78 ERSR act	MBNL1 CUG block	TCR activator	Mito fusion yeast	ClpP mod	A-T KAP1 phos
CN(C)S(=O)(=O)Nc1ccccc1C(N)=O	0%	-5%	0%	-3%	22µM*	-1%
COc1ccc(CN2C(=O)Cc3c2nc(N)c2c(N)nc(N4CCCCC4)c(C#N)c32)cc1	·	15%	4%[46.1 µM]	-2%	·	0%
Cc1ccc(NC(=O)/C(C#N)=C/c2ccc(Sc3nc(C)cc(C)n3)o2)cc1	-4%	6%	-3%	-1%	1%	-11%
CN(C)CCCN(CCCN(C)C)C(=S)Nc1ccc(S(=O)(=O)N2CCOCC2)cc1	0%	-2%	-7%	0%	1%	18µM*
Cc1ncc2c(c1CNC(=O)c1ccc3c(c1)OCO3)CCN(C(=O)c1ccoc1)C2	-4%	·	·	·	·	·
Nn1c(C2CCC2)nc2ccccc2c1=O	-3%	-2%	-3%	0%	·	-3%
O=C1NC(=O)C(Cc2cccc(Oc3ccccc3)c2)S1 (configuration not stated)	3%	6%	9%	11µM*	1%	4%
CCN(CC)S(=O)(=O)c1ccc(NC(=O)CCc2c(C)nc3cc(-c4ccc(Cl)cc4)nn3c2C)cc1	-9%	·	·	·	16µM*	·
Cc1cn2c(=O)c(S(=O)(=O)NCc3ccc(F)cc3)c(C)nc2s1	-5%	·	·	·	32µM*	·
Cc1nc(C)c(CC(=O)N2CCOc3ccc(CN4CCN(c5ccccn5)CC4)cc3C2)s1	-5%	·	·	·	·	·
CCNC(=O)NC(=O)C(C)OC(=O)c1oc2ccc(OC)cc2c1C (configuration not stated)	1%	7%	0%	-3%	32µM*	0%
CSc1nnc2c(=O)[nH]c(=O)n(C)c2n1	-3%	·	1%	·	·	·
Cc1[nH]nc2c1-c1nc3ccccc3nc1C(C)(C)C2	-1%	22%	4%	-1%	14µM*	4%
COc1ccc(-c2csc3ncnc(Nc4cccc(F)c4)c23)cc1	0%	·	·	·	-11%	·
O=[N+]([O-])c1ccc(C=C2c3ccccc3-c3ccccc32)cc1	-6%	·	·	·	0%	·
Cc1ccc2cc3cc(C(=O)NCCC(C)C)oc3nc2c1	-3%	8%	-8%	-3%	-1%	4%
CCOC(=O)c1ccc(Nc2nc(-c3cccnc3)nc3ccccc23)cc1	-2%	11%	-1%	7%	28µM*	1%
CN(C)CC(C)(O)c1ccc2c(c1)CN(Cc1cnn(-c3ccccc3)c1)CCO2 (configuration not stated)	-3%	·	·	·	·	·
COCCN(Cc1cc2cc(C)cc(C)c2nc1Cl)C(=O)Nc1ccccc1	-2%	-3%	5%	12%	-7%	8%
Cc1cc(C)c2c(=O)cc(C(=O)NCc3ccccc3)oc2c1	-8%	-9%	0%	-7%	-1%	35µM*
Clc1c(CSc2nc3ccccc3o2)nc2ccccn12	-5%	-5%	-3%	7%	0%	-1%
